Source: PubChem
TSHR antag: antagonists of human thyroid stimulating hormone receptor; P16473; TSHR-expressing cells, TSH-stimulated cAMP HTRF, 2 h; stronger effect = lower value; activity change, negative = inhibition, % at 11.5 µM; actives 0.2% (n = 330,000);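 active = activity change below a set negative limit, meaning inhibition stronger than a set level, cut at about -70% in these data; inconclusive = activity change between two set negative limits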; note: % is set by controls: 0 for no effect and ±100 for the full control effect
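Inhibition of cAMP made by TSHR-expressing cells under TSH stimulation (4nM final, EC80; 2 h, 37 deg C) is quantified with a one-step lysis HTRF kit, anti-cAMP cryptate versus cAMP-d2.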
NPSR antag: blocks cAMP signaling of the human neuropeptide S receptor | CHO-NPSR cells, cAMP TR-FRET, antagonist mode | Potency, µM (titrated, usually from 38.3 µM), for inactives: at the top dose activity change, negative = inhibition, actives largely listed as inhibitors | actives 1% (n = 220,000) | AID 1461; note: potency is the fitted concentration of half-maximal effect; % is set by controls: 0 for no effect and ±100 for the full control effect; nearly all actives have a fitted effect of over 50% in size
Target sequence (Q6W5P4 whole entry, looked up): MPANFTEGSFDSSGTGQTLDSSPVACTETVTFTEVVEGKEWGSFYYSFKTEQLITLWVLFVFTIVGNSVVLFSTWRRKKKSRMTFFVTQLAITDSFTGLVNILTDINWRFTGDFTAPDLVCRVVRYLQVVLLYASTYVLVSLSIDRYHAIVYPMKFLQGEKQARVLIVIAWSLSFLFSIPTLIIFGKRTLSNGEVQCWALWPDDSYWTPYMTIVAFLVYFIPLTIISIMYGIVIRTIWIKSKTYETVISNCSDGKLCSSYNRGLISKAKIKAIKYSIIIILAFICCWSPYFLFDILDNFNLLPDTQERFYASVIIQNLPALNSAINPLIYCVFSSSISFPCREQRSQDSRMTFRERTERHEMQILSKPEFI
RXFP1 ag: agonists of human relaxin receptor RXFP1. Q9HBX9. HEK293T-RXFP1 cAMP TR-FRET, 30 min; response scale: percent of porcine relaxin response, buffer zero. Potency, µM (top dose mostly 57.5 µM), for the others: at the highest dose activation, most hits filed as activators. actives 0.3% (n = 370,000); note: potency is the fitted concentration of half-maximal effect; % is set by controls: 0 for no effect and ±100 for the full control effect; nearly all actives have a fitted effect of over 60% in size
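Agonist response is measured as cAMP accumulation in an RXFP1-transfected HEK293T line under PDE4 inhibition. Values are scaled between buffer-only and 29 nM porcine relaxin, and EC50s come from standard Hill equation fits.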
PTHR1 ag: agonists of human PTHR1 parathyroid hormone receptor. Q03431. HEK293 GP2 PTHR1 cells, GloSensor cAMP luminescence, 1 h. Potency, µM (top dose mostly 115 µM), inactives show top-dose activation, actives largely listed as activators. actives 0.075% (n = 410,000). AID 743266; note: potency is the fitted concentration of half-maximal effect; nearly all actives have a fitted effect of over 55% in size
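HEK-293-derived GP2 cells expressing PTHR1 and a GloSensor cAMP reporter, 3,000/well, plated overnight, given luciferin plus IBMX (each 0.5 mM as added) for 1 h at 37 °C, then compound for 1 h at 37 °C. Luminescence was read after 15 min at room temperature.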
RXFP1 antag: antagonists of human relaxin receptor RXFP1; HEK293-RXFP1, relaxin-stimulated cAMP HTRF, 30 min; stronger effect = lower value; activity change, negative = inhibition, % at 57.5 µM; actives 0.59% (n = 350,000); AID 1259400;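 active = activity change of -60% or lower, but not beyond a set lower limit; inconclusive = change between -60% and -40%, or beyond the set limit; inactive = change above -40%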; note: % is set by controls: 0 for no effect and ±100 for the full control effect
TCR activator: activates T cell receptor signaling | AID 504894 | primary human leukocytes, anti-CD3, IL-2 HTRF, 48 h | Potency, µM (highest dose often 9.22 µM), for inactives: at the highest dose activation of IL-2 secretion, hits mostly activators | 330,000 tested, under 10 active; note: % of control where 0% means no effect
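Primary human leukocytes receive a-CD3 beads and test compound and are incubated 48 hr. Secreted IL-2 is then assayed by HTRF, measuring 665nm acceptor emission after 320nm excitation of the europium donor.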
* = called active by the depositor; i = inactive; ? = inconclusive; · = no result shown; [ ] = another dose, or the depositor's remark. Shown is part of a subset that was picked to be rich in hits. Unless noted, calls come from the whole dose curve; as a rule, active = well fitted curve in the direction sought with a large enough effect; inconclusive = small, poorly fitted or top-dose-only effect, or another doubt; inactive = no such curve, though single readings can be large; an effect the other way counts as inactive or inconclusive.

SMILES	TSHR antag	NPSR antag	RXFP1 ag	PTHR1 ag	RXFP1 antag	TCR activator
Fc1ccc2c(c1)Sc1ccc(Cl)cc1CC2N1CCN(CCC2OCCO2)CC1 (centres undefined)	·	·	·	-2%	-62*	-4%
O=C(CCN1C(=O)/C(=C/c2ccccc2Cl)SC1=S)NNC(=O)c1ccccc1O	-3	·	-4%	-16%	-71*	-3%
Cc1ccc(-n2nnnc2CNC(=O)c2cc(C(F)(F)F)cc(C(F)(F)F)c2)cc1C	·	·	2%	i	?	·
O=C(N/N=C/C(Br)=C/c1ccccc1)c1cc(-c2ccco2)[nH]n1	0	-32%	0%	-20%	-81*	1%
Cc1ccc2c(C)ccc(O)c2n1	-7	-8%[46.1 µM]	0%	i	-70*	2%
COc1ccc(NS(=O)(=O)c2cn(C)cn2)cc1Cl	-142*	·	-1%	0%	-16	-3%
CC(=O)C1=C(OC(=O)C(C)C)c2ccccc2S(=O)(=O)N1Cc1ccccc1	·	·	7%	0%	-13	·
CCCCCc1cc(=O)oc2c(C(CCN3CCCCC3)c3cc(OC)c(OC)c(OC)c3)c(OC)cc(OC)c12 (centres undefined)	-4	10µM*	1%	i	·	-5%
COc1ccccc1N1CCN(C(=O)CCCN2C(=O)c3cccc4cccc(c34)C2=O)CC1	-72*	3%	-1%	-6%	14	0%[46.1 µM]
O=C(NC(Nc1nc2ccc([N+](=O)[O-])cc2s1)(C(F)(F)F)C(F)(F)F)c1ccccc1Cl	-83*	7.9µM*	1%	-55%	-25	5%
O=[N+]([O-])c1ccc(/C=N/Nc2nc(N3CCCCCC3)nc(N3CCCCCC3)n2)o1	-8	6.3µM*	-3%	-6%	-33	-2%[46.1 µM]
O=C(CCCCCNc1nc(=S)[nH]c2ccccc12)NCCc1ccc(Cl)cc1	6	-13%	6%	i	-65*	11%
CC(O)C(NS(=O)(=O)c1ccc(Cl)cc1)C(=O)OCC(=O)c1ccc2c(c1)NC(=O)CO2 (centres undefined)	·	·	·	-20%	-3	5%
CCCCn1c(SCC(=O)c2ccc(OCC)cc2)nc2cc(S(N)(=O)=O)ccc21	-1	-12%[46.1 µM]	30%	-29%	-19	-5%
COc1cccc(C(=O)Oc2ccc(/C=N/NC(=O)c3ccncc3)cc2OC)c1	8	·	-2%	-30%	-10	-1%
O=C(O)c1cc2c([nH]c1=O)CCCC2	6	-3%[46.1 µM]	4%	-5%[57.5 µM]	6	-2%
CC(C)Cn1c(/C=C/c2ccccc2)nc2ccccc21	-26	-27%[46.1 µM]	4%	-21%	-66*	-5%[46.1 µM]
O=C1c2[nH]nc(-c3ccccc3O)c2C(c2cccc(OCc3ccccc3)c2)N1CCCO (centres undefined)	·	·	2%	-13%	-64*	·
CS(=O)(=O)c1nc(-c2ccco2)cc(C(F)(F)F)n1	-36	10µM*	0%	·	·	·
O=S1(=O)Nc2c(ccc3cccnc23)-c2ccccc21	-5	3.2µM*	-3%	-11%[57.5 µM]	-10	-5%
COc1cc(C(CCN2CCCC2)c2c(OC)cc(OC)c3ccc(=O)oc23)cc(OC)c1OC (centres undefined)	-6	-43%	-2%	i	·	-1%
Oc1ccc(-c2nc3ccc(Cl)cn3c2Nc2ccc(Cl)cc2)cc1	·	·	7%	-26%	-67*	·
O=[N+]([O-])c1ccccc1/C=C/C=N/n1c(-c2cc(-c3ccccc3)n[nH]2)n[nH]c1=S	-8	41%	1%	-4%	-69*	-5%
COc1cccc(CNC(=O)c2c3c(nc4ccccc24)C(=O)N(C2CCCCC2)C3)c1	·	·	-1%	i	?	·
O=C(c1ccc(N2CCCC2)c([N+](=O)[O-])c1)N1CCN(S(=O)(=O)c2ccc(Cl)cc2)CC1	0	·	0%	i	-64*	-12%
SMILES	TSHR antag	NPSR antag	RXFP1 ag	PTHR1 ag	RXFP1 antag	TCR activator
CC(C)(C)NCC(O)COc1ccccc1OCC1CCCO1 (centres undefined)	·	·	·	·	-7	·
O=[N+]([O-])c1ccc(/C=N\O)o1	·	·	·	·	8	·
COc1ccc(-n2c(SCC(=O)NCc3ccc(F)cc3)nc3c([nH]c4ccccc43)c2=O)cc1	·	·	0%	-3%	·	·
COCCCNC(=O)C1CCN(c2nc3ccc(Cl)cc3[nH]2)CC1	·	·	1%	-6%	-18	·
COc1ccc(-c2cc(-c3cccs3)c(C#N)c(SCC(=O)NCc3ccco3)n2)cc1	-3	-7%[46.1 µM]	10%	i	-10	·
O=C(NCCC1=CCCCC1)C(=O)NCC1OCCCN1S(=O)(=O)c1ccccc1 (centres undefined)	-90*	-7%	2%	-29%	-5	-3%[46.1 µM]
Cc1cccc(CNC(=O)c2ccc(C)c(-n3c(C)nc4cccnc43)c2)c1	·	·	-1%	i	-14	·
Cc1cc(O)c(CN2CCN(c3ccc(F)cc3)CC2)c2oc(=O)cc(C)c12	·	·	25µM*	i	-10	·
CCN1CCN(c2cc(N3CCc4ccccc4C3)c(F)cc2[N+](=O)[O-])CC1	3	28%[46.1 µM]	1%	-31%	-115*	-6%[46.1 µM]
Cc1ccc(-c2cc(C(=O)N(C)Cc3cnn(C)c3C)c3cc(Br)ccc3n2)cc1	-2	-36%	21%	-55%	5	-18%[46.1 µM]
Cc1cc(C)cc(NC(=O)C2CCN(S(=O)(=O)c3cn(C)cn3)CC2)c1	·	·	3%	-9%	-2	·
Cc1ccc(S(=O)(=O)N[C@@H](Cc2ccccc2)C(=O)CCl)cc1	?	20µM*	-2%	-88%	·	-26%
CC(C)OC(=O)c1c(N)n(CCCN2CCOCC2)c2nc3ccccc3nc12	0	-6%[46.1 µM]	1%	i	5	-4%
Cc1ccc(C)c(NC(=O)c2cnn(-c3cccc(F)c3)c2C2CCN(C(=O)OC(C)(C)C)CC2)c1	·	·	-3%	-31%	-16	·
Cn1c(SCc2ccc(C(C)(C)C)cc2)nnc1C1COc2ccccc2O1 (centres undefined)	14	46%	-1%	-84%	-69*	-4%
Cc1ccc(-n2ncc(C(=O)NCc3cccs3)c2C2CCN(C(=O)OC(C)(C)C)CC2)cc1C	·	·	0%	i	-31	·
CCc1cccc(NC(=O)C2CCCN(c3cnccn3)C2)c1 (centres undefined)	6	·	1%	-3%	11	10%
COc1ccc(S(=O)(=O)NCCc2sc(-c3cccc(F)c3)nc2C)cc1	·	·	0%	-25%	·	·
O=C(Nc1ccccn1)C(=O)Nc1ccccn1	-4	-6%	1%	-76%	1	-3%
